Compound activity: PubChem, several laboratories
PolyA inh: polyadenylation inhibitors in yeast reporter cells, primary screen, luminescence, S. cerevisiae. S. cerevisiae SKY197-pL101 polyadenylation reporter, beta-gal luminescence; efflux-impaired pdr1/pdr3 knockout yeast; score 100 = 6 SD above DMSO. activity score, % at 12 µM. 300,000 compounds, 0.02% hits. AID 1875, 2009;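 active means lowest replicate activity score at least 50, where 100 means six control SD above control mean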;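 further: yeast exposed to compound for 9 h at 30 °C; higher score means more reporter readthrough which indicates perturbed polyadenylation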
Efflux pump mplx: inhibitors of Candida efflux pumps in yeast, primary screen, S. cerevisiae, Nile Red, multiplex. S. cerevisiae Candida pump triplex. inhibition, % at 10 µM. 330,000 compounds, 0.44% hits;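 active means plate passing quality check with inhibition over a set limit, or well fluorescence over plate mean plus 4 SD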;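 further: Nile Red retained in pooled yeast measured as flow cytometry median fluorescence; 0% = buffer negative control and 100% = Enniatin B positive control; higher means more Nile Red kept so more efflux inhibition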
HDAC3 inhib: HDAC3 deacetylase inhibitors, primary screen, biochemical, fluorescence, cell-free homogeneous; Histone deacetylase 3 (Homo sapiens), O15379; recombinant HDAC3, fluorogenic peptide/trypsin coupled; inhibition, % at 8.3 µM; 320,000 compounds, 0.15% hits; AID 2718, 2010; in the data active means inhibition above about 26%, passing the limit was not always enough
Target sequence (O15379 whole entry, looked up): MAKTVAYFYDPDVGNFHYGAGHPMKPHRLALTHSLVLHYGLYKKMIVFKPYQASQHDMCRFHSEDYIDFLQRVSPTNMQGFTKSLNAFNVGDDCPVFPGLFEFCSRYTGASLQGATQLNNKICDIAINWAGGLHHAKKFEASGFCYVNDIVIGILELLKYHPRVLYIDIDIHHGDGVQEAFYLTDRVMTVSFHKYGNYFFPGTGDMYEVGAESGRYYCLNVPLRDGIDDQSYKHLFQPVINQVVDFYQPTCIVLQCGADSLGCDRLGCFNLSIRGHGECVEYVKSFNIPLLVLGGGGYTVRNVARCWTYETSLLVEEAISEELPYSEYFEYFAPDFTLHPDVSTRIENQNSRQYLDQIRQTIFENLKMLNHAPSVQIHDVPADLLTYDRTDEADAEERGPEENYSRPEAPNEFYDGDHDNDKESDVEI
NALP1 inh: NALP1 inflammasome inhibitors in reconstituted yeast, colorimetric, S. cerevisiae, triplicate retest | S. cerevisiae NALP1/ASC/caspase-1 growth, X-gal OD620, 72 h | inhibition, % at 10 µM | 280,000 compounds, 0.61% hits | AID 2071, 2009; in the data active means inhibition mostly above about 24%, no sharp cut-off; inactive means mostly below about 32%
NALP3 yeast inh: NALP3 inflammasome inhibitors in reconstituted yeast, primary screen, luminescence, uHTS; Yeast reconstituted NLRP3/ASC/caspase-1, beta-gal luminescence, 24 h; inhibition, % at 10 µM; 330,000 compounds, 0.39% hits; AID 2825, 2010;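 active means inhibition of 50% or more; inactive means inhibition below 50%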;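 further: plate controls were induced DMSO wells for no effect and uninduced yeast grown without galactose for full effect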
JMJD2C inh: inhibitors of GASC-1 histone demethylase, primary screen, biochemical, fluorescence, DELFIA europium; Lysine-specific demethylase 4C (Homo sapiens), Q9H3R0; inhibition, % at 2.35 µM; GST-JMJD2C(1-420) H3K9me3 demethylation; 330,000 compounds, 0.069% hits;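 active means more than half of a compound's replicate wells show inhibition beyond 50%, single wells judged on their own value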;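 further: signal counts dimethyl H3K9 product captured on neutravidin plate; 0% = median of DMSO wells and 100% = 0.3 times that DMSO median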
The depositor's hits bear a star; ? = inconclusive; . = not tested or not shown. Rows were chosen to be rich in hits. Some 1.5% of all compounds tested hit in one or more screens of this group.

SMILES	PolyA inh	Efflux pump mplx	HDAC3 inhib	NALP1 inh	NALP3 yeast inh	JMJD2C inh
Cn1ccnc1SCC(=O)Nc1nc2c(F)c(F)c(F)cc2s1	1	0	1	36*	9	-2
COCCN(C(=O)c1snc(C(N)=O)c1N)C(C(=O)NC1CCCCC1)c1ccc(F)cc1 (centres undefined)	-2	1	-1	7	2	-8
C=CCn1c(NC(C)c2cc(Cl)ccc2O)nc2ccccc21 (centres undefined)	2	1	10	47*	18	-4
OCC1CCCN(Cc2ccc(-c3ccccc3)cc2)C1 (centres undefined)	-39	0	-1	34*	21	4
N#C/C(=C\c1ccc(F)c(F)c1)C(=O)NC1CCCCC1	-7	0	-16	60*	3	5
COc1ccc(NC(=O)N2CCCC2C(=O)NCc2cccs2)cc1 (centres undefined)	0	0	-4	7	-8	4
CCCCc1c(C)c(C#N)c2nc3ccccc3n2c1NCCN(C)C	-10	.	.	34*	26	-4
CCc1ccc2nc(N(CCN(C)C)C(=O)c3ccc4ncsc4c3)sc2c1	18	0	10	12	18	1
COc1cc(/C=C2\SC(=S)N(NS(=O)(=O)c3ccccc3)C2=O)ccc1O	85*	0	.	-28	-9	15
COc1ccc(CCN(C)C(=O)c2cc(=O)c3ccccc3o2)cc1OC	8	0	5	14	0	-8
Fc1ccc(Cn2ccc(-c3cnc(-c4ccccc4)s3)n2)cc1	-6	0	-49	-13	23	8
CC1=C(C(=O)Nc2cc(C(=O)N3CCC(C)CC3)ccc2C)SCCO1	1	0	-1	-11	11	1
Cn1c(N)c(C(=O)CSc2nnc(-c3c[nH]c4ccccc34)n2C2CC2)c(=O)[nH]c1=O	.	0	4	.	21	13
Cc1ccc(C(C[N+](=O)[O-])c2c(C)[nH]n(-c3ccccc3)c2=O)cc1 (centres undefined)	-91	0	5	105*	37	?
C1=C(c2ccccc2)CCN(c2nc3ccccc3n3cnnc23)C1	-12	0	-3	41*	13	4
COc1cc(C(=O)N/N=C/c2ccc(OC(=O)c3cccc(C)c3)c(OC)c2)ccc1O	21	0	-1	7	11	3
Cc1ccc(Cl)cc1NC(=O)COC(=O)CC1CCCCC1	.	0	4	.	23	-9
Nc1c(C(=O)CSc2nc3ccccc3o2)c(=O)[nH]c(=O)n1C1CC1	.	0	-3	.	17	2
CC(=O)N1CCc2cc(S(=O)(=O)CCC(=O)N(C)Cc3ccco3)ccc21	-12	1	-4	-5	10	-4
Cc1ccc(C2=NN(C(=O)CN3CCN(C4CCS(=O)(=O)C4)CC3)C(c3ccco3)C2)cc1 (centres undefined)	.	0	8	.	14	15
C=CCn1c(SCC(=O)Nc2nnc(CC)s2)nnc1-c1ccncc1	22	0	3	-14	17	-12
COc1ccc(S(=O)(=O)N2CCN(C(=O)Cc3ccsc3)CC2)cc1	.	.	.	.	-7	.
Cc1ccc(C2(C)NC(=O)N(Cc3c(C)noc3C)C2=O)cc1 (centres undefined)	-9	0	2	19*	5	35
O=C(COC(=O)C1=COCCO1)Nc1ccc(Br)cc1Br	.	0	-8	.	16	-8
CCC(C(=O)NC1CCCC1)N(Cc1ccco1)C(=O)CNS(=O)(=O)c1ccccc1 (centres undefined)	18	0	-2	22	-1	-10
SMILES	PolyA inh	Efflux pump mplx	HDAC3 inhib	NALP1 inh	NALP3 yeast inh	JMJD2C inh
CC1CN(S(=O)(=O)c2ccc(-c3nc4ccccc4s3)cc2)CC(C)O1 (centres undefined)	7	0	-2	30*	2	-2
CCCn1c(SCC(=O)Nc2nnc(CC)s2)nnc1-c1ccncc1	11	0	-1	30*	7	9
CC(=O)NO	17	0	3	.	13	-37
CCSc1nnc(Cc2cc(=O)[nH]c(=O)[nH]2)n1-c1cc(C)ccc1C	-12	0	5	28*	19	-4
CC(C)C[C@H](NC(=O)c1nc[nH]c1C(=O)NCC(=O)OC(C)(C)C)C(=O)OC(C)(C)C	-6	0	30*	.	-17	-4
Cc1cc(=O)oc2cc(OCC(=O)NCCc3nc4ccccc4[nH]3)ccc12	3	0	-2	38*	-9	-5
Cc1ccc(NC(=O)CSCC(=O)NCCc2ccccc2)c(C)c1	.	0	1	.	-9	14
O=C(OCc1cccc(F)c1)c1ccc2c(=O)n3c(nc2c1)CCC3	2	0	.	35*	0	-2
NS(=O)(=O)c1ccc(CCNC(=O)CSc2ccccc2)cc1	8	0	1	22	9	51*
c1ccc(N2CCN(c3nc4ccccc4n4cnnc34)CC2)cc1	-15	0	-4	7	33	-3
COc1cccc(CN2CCC(C(=O)N3CCN(c4ccccc4F)CC3)CC2)c1OC	-3	0	-2	48	12	3
Cc1ccc(S(=O)(=O)c2nc(-c3ccccc3)oc2N2CCC(C(N)=O)CC2)cc1	15	0	-2	34*	11	3
COc1ccccc1NC(=O)CSc1n[nH]c(-c2cccnc2)n1	17	0	-6	35	4	-7
